This is a sample that favours compounds with a hit; in the whole collection about 6.5% have one here.
VACV mCherry inh: vaccinia inhibition (mCherry reporter); Vaccinia virus mCherry reporter infection, fluorescence; Potency, µM (series often up to 36.5 µM), inactives show at the highest dose activity change, negative = inhibition, most hits filed as inhibitors; 310,000 compounds, 0.63% hits; AID 720579; calls by dose curve; tested in A549 cells; also: potency is read from the fitted curve at half-maximal effect; nearly all actives have a fitted effect of over 35% in size
FMDV inh: antivirals against foot and mouth disease virus. Potency, µM (titrated, usually from 57.9 µM), inactives show at the highest dose activity change, negative = inhibition, usual class: inhibitors. FMDV antiviral cell-based qHTS. 410,000 compounds, 1.2% hits; calls by dose curve; tested in HEK293T cells; also: read-out not given here; potency is read from the fitted curve at half-maximal effect; nearly all actives have a fitted effect of over 45% in size
VACV Venus inh: vaccinia inhibition (Venus reporter); Potency, µM (doses to about 36.5 µM), for the others: at the top dose activity change, negative = inhibition, hits mostly inhibitors; AID 720580; Vaccinia virus Venus reporter expression, fluorescence; 330,000 compounds, 0.46% hits; calls by dose curve; tested in A549 cells; also: potency is read from the fitted curve at half-maximal effect; nearly all actives have a fitted effect of over 30% in size
HCMV antiviral: blocks human cytomegalovirus replication. HFF cells, HCMV-luciferase reporter, 72 h; active compounds read low. activity change, negative = inhibition, % at 57.5 µM. 410,000 compounds, 4.5% hits; in the data active = activity change below about -60%; inconclusive = no clear call, values can overlap the other calls; inactive = above about -39%
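Inhibition of viral replication was scored as loss of reporter luminescence in HFFs infected with HCMV-luciferase (MOI 1 PFU/cell) for 72 h; compounds tested at 2 doses, normalized to buffer and Salinomycin controls.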
Marburg entry inh: Marburg virus entry inhibition. Marburg virus pseudotyped entry inhibition, cell reporter. Potency, µM (top dose mostly 37.8 µM), without a hit: top-dose activity change, negative = inhibition, usual class: inhibitors. 300,000 compounds, 1.8% hits; calls by dose curve; tested in HEK293 cells; also: potency is read from the fitted curve at half-maximal effect
Lassa entry inh: inhibitors of Lassa virus binding or cell entry; Lassa virus pseudotype entry inhibition, cell reporter; Potency, µM (top dose mostly 37.9 µM), inactives show at the highest dose activity change, negative = inhibition, actives largely listed as inhibitors; 300,000 compounds, 1.2% hits; calls by dose curve; tested in HEK293 cells; also: potency is read from the fitted curve at half-maximal effect; nearly all actives have a fitted effect of over 50% in size
* hit, by the source's call; i = inactive; ? = inconclusive; · = no result shown; [ ] = remark or other dose. % is scaled to controls: 0 for no effect and ±100 for the full control effect.

SMILES	VACV mCherry inh	FMDV inh	VACV Venus inh	HCMV antiviral	Marburg entry inh	Lassa entry inh
COc1c(C)cc(C(=O)C2CCCN(Cc3ccc(Oc4ncccn4)cc3)C2)cc1C (stereo not given)	·	?	·	-83*	·	·
C=C(C)COc1ccc(-c2[nH]ncc2-c2ccc(OC)cc2)c(O)c1	·	-13%	·	-70*	·	·
CCOCCCNC(=O)c1ccc(-n2c(-c3ccccc3)cc3c2CCC(C)C3)cc1 (stereo not given)	-19%	-24%	-15%	-93*	·	-1%[46.1 µM]
Cc1cc(Br)cc2c(C(=O)NCC3CCCO3)cc(-c3cccs3)nc12 (stereo not given)	-15%	9%	-15%	-10	-8%	-12%
CC(=O)c1c(C)[nH]c(C(=O)Nc2cccc(S(=O)(=O)N(C)C)c2)c1C	-11%	42%	-10%	338	29%[46.1 µM]	-1%
COc1ccc2nc(N/C(N)=N/C(=S)Nc3cccc(C)c3)nc(C)c2c1	·	-2%	-14%	-7	?	-17%
CCOC(=O)c1c(-c2ccccc2)csc1NC(=O)CSc1nnnn1C	·	?	·	-32	?	?
Cn1cnnc1Sc1cc(N2CCN(S(=O)(=O)c3ccccc3)CC2)ccc1[N+](=O)[O-]	·	-2%	·	-34	-16%	-8%
COc1cc(C2C(C#N)=C(N)Oc3cc4c(cc32)OCO4)cc(OC)c1OC (stereo not given)	?	-16%	?	-86*	?	?
CCCSC1=NC2(CCN(C(=O)NC3CCCCC3)CC2)N=C1c1ccc(OC)cc1	-24%	-19%	-21%	-6	·	-28%[46.1 µM]
Cc1c(C(=O)NCC2Cc3cccc(-c4cncnc4)c3O2)c(-c2ccccc2)nn1-c1ccccc1 (stereo not given)	-14%	-6%	10%	·	·	·
COC1=C(C)C(=O)c2c(c(COC(N)=O)c3n2C[C@@H]2[C@@H]3N2C)C1=O (stereo not given in full)	-28%	·	11µM*	·	·	·
O=C(C=Cc1ccccn1)c1ccccc1O	-6%	?	2%	-80*	-23%[46.1 µM]	-13%[46.1 µM]
Cc1cc(F)ccc1O[C@H]1C=C[C@@H](c2ccc3c(c2)OCO3)O[C@@H]1CO	·	·	·	·	14%[14.2 µM]	·
CO/C=C\C=C/c1nnn(-c2ccc(Cl)cc2)n1	-3%	6%	1%	-64*	?	-10%[46.1 µM]
CC(C)c1nn2c(=O)cc(COC(=O)c3cccc(NC(=O)COc4ccc(F)cc4)c3)nc2s1	-9%	-29%	-6%	158	·	6%[46.1 µM]
CC(=O)c1ccc(S(=O)(=O)N2CCN(C(=O)c3ccc(COc4ccccc4)o3)CC2)cc1	-20%	?	?	-61*	?	?
COc1ccc(Nc2nc(-c3cccc([N+](=O)[O-])c3)nc3ccccc23)cc1	?	40µM*	?	23	15µM*	?
COc1cc2nc(N3CCN(C)CC3)nc(NC(C)C)c2cc1OC	-7%	·	-24%	·	·	·
Cc1nnc(N/N=C/c2ccccc2O)n1N	?	26%	?	-104*	?	?
COc1cccc(CNc2nc(NCC3CC3)nc3ccsc23)c1	i	-1%	-20%	-71*	·	·
COc1ccc2nc(-c3ccccc3)nc(C3CCCCC3)c2c1	-26%	-2%	-3%	-3	·	·
CCCOc1ccc(/C=C/C(=O)Nc2ccc([N+](=O)[O-])cc2C)cc1	-27%	-7%	-23%	-35	-4%	-4%
Cc1ccc(NC(=S)NC(=O)c2ccc(F)cc2)cc1S(=O)(=O)Nc1ccccc1Cl	?	6%	?	?	1.1µM*	?
CN1C(=O)c2ccccc2Sc2ccc(NC(=O)COc3ccccc3)cc21	-10%	-23%	-24%	-63*	·	?
SMILES	VACV mCherry inh	FMDV inh	VACV Venus inh	HCMV antiviral	Marburg entry inh	Lassa entry inh
CN(C)CCCN(Cc1ccccc1)C(=S)Nc1ccc(SC(F)F)cc1	·	-4%	·	?	·	·
Cc1c(C(=O)OCCOc2ccccc2)[nH]c2c1C(=O)CC(c1ccccc1)C2 (stereo not given)	?	-19%	-29%[7.34 µM]	-37	?	-23%[46.1 µM]
CC(C)c1nnc(NC(=O)CSc2nc3ccccc3s2)s1	·	19%	·	-73*	3%	-5%
Cc1ccc(CC(=O)Nc2c(C(=O)N3CCN(c4ccccc4F)CC3)oc3ccccc23)cc1	-7%	25%	-18%	-21	-15%[46.1 µM]	0%[46.1 µM]
CC(=O)Nc1nc2cc3c(cc2s1)OCO3	-20%	47%	3%	-5	·	·
CC(=O)c1ccc(NS(=O)(=O)c2c(C)cc(C)cc2C)cc1	-22%	68%	-22%	?	?	?
COc1cc(N)c(NC(=O)/C=C/c2nc3cc(OC)c(OC)cc3[nH]2)cc1OC	-22%	·	-10%	·	·	·
CCOC(=O)CNC(=O)C(CO)NC(=O)OCc1ccccc1 (stereo not given)	i	12%	-13%	-100*	19%	2%
O=C(c1ccc(Cl)cc1)C(CN1CCCC1)c1ccccc1 (stereo not given)	·	25µM*	·	-101*	·	·
C=CC[C@@H]1C=C[C@H](ON=C[C@@H](N[S+](=O)([O-])c2ccc(C)cc2)[C@H](C)C=CCC(=O)OC)[C@H](CO)O1	·	·	·	·	-14%[14.2 µM]	·
CCCN(C(=O)Cn1nc(Cc2cccnc2)c2ccccc2c1=O)c1ccc(C(C)C)cc1	-13%	-16%	-10%	-63*	?	-19%[46.1 µM]
Cc1cc(C(=O)COC(=O)c2ccc3c(c2)NC(=O)CS3)c(C)n1CC1CCCO1 (stereo not given)	-1%	28µM*	-18%	-9	?	8%
Nc1nc2ccc(NC(=O)c3ccco3)cc2s1	4%	25%	-2%	?	8%[46.1 µM]	20%
COc1ccc(C2=C(C)C(=O)N(Cc3ccc(C(=O)Nc4cccc(F)c4)cc3)S2(=O)=O)cc1	-20%	?	-26%	-26	·	-15%[46.1 µM]
O=S(=O)(Nc1cccc(-c2ccc(N3CCCCC3)nn2)c1)c1ccc(F)cc1F	-5%	41%	-9%	56	·	2%[46.1 µM]
Cc1onc(-c2c(F)cccc2Cl)c1C(=O)Nc1nnc(C(F)(F)F)s1	·	?	·	-98*	·	·
COc1ccc(-c2oc3ncn4nc(-c5ccccc5OC)nc4c3c2-c2ccc(OC)cc2)cc1	i	1%	-19%	4	·	2%[46.1 µM]
O=C(Nc1cc(Cl)ccc1O)c1snnc1-c1ccccc1	·	20µM*	·	-100*	?	?
Cc1ccccc1NC(=O)c1sc(Cl)nc1C	10µM*	-2%	?	-7	-4%	1%
O=S(=O)(Nc1ccc2c(c1)nc1n2CCN(Cc2ccccc2)C1)c1ccccc1	·	?	·	-96*	3%	-9%
CCCOc1ccc2cc(-c3ccccn3)c(=O)oc2c1	i	10µM*	-18%	-77*	1.8µM*	2.8µM*
COc1ncc2nc(C)c(=O)n(C)c2n1	·	-14%	·	·	·	·
CC[C@@H](C(=O)[C@@H](C)[C@@H](O)[C@H](C)[C@@H]1O[C@@H]([C@@H](CC)C(=O)O)CC[C@@H]1C)[C@H]1O[C@]2(C=C[C@@H](O)[C@]3(CC[C@@](C)([C@H]4CC[C@](O)(CC)[C@H](C)O4)O3)O2)[C@H](C)C[C@@H]1C	2.5µM*	?	11µM*	-98*	·	·
CCOc1ccc(-c2cccc(NC(=O)c3ccco3)c2)nn1	-3%	4%	-15%	3	-6%	-11%
Cc1c(NN=C(C#N)C#N)c(=O)n(-c2ccccc2)n1C	3%	14µM*	5%	-30	28%[46.1 µM]	-15%
CCC(=O)N1CCN(c2ccccc2NC(=O)Cc2ccccc2)CC1	·	7%	-1%	-19	-3%	3%

Bioassay records from PubChem BioAssay.
